Bioassay records: PubChem, National Center for Advancing Translational Sciences (NCATS)
Gal4-VP16 FLuc = counter-screen for ROR gamma inhibitors: Gal4-VP16 reporter; Drosophila S2 Gal4-VP16 UAS-luciferase, luminescence, 20 h; Potency, µM (top dose mostly 53.6 µM), usual class: inhibitors; hit rate 3.5% among 310,000; AID 2546;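 also: Gal4-VP16 expression switched on by copper sulfate through the metallothionein promoter; nearly all actives have a fitted effect of over 50% in size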
KB-V1 cytotox = kills drug-selected multidrug resistant KB-V1 cells; hit rate 3.4% among 400,000; Potency, µM (titrated, usually from 46.1 µM), hits mostly cytotoxic; AID 1347076; KB-V1 MDR cells viability, CellTiter-Glo, 72 h; also: nearly all actives have a fitted effect of over 60% in size
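In this primary screen, KB-V1 cells overexpressing P-gp are incubated with library compounds (lowest to highest concentration) for 72 h at 37 degrees C before a luminescent ATP viability read.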
MCF10A rerep = induces DNA re-replication in MCF 10a normal breast cells; MCF 10A DNA re-replication, Hoechst nuclear intensity, 48 h; AID 624296; Potency, µM (titrated, usually from 46.1 µM), usual class: activators; hit rate 2.9% among 350,000; also: nearly all actives have a fitted effect of over 50% in size
SW480 rerep = induces DNA re-replication in SW480 colon adenocarcinoma cells; SW480 DNA re-replication, Hoechst DNA content imaging, 48 h; Potency, µM (doses to about 46.1 µM), hits mostly activators; hit rate 1.8% among 340,000; AID 624297; also: nearly all actives have a fitted effect of over 55% in size
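Compounds, transferred as 23 nL by pin tool, were incubated with cells for 48 hr; DNA content per nucleus was then quantified by Hoechst staining and fluorescence plate imaging.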
RORg inh = blocks mouse ROR gamma transcriptional activity. P51450. Drosophila S2 Gal4-RORgamma UAS-luciferase reporter, 20 h. Potency, µM (doses to about 53.6 µM), hits mostly inhibitors. hit rate 5.4% among 310,000. AID 2551; also: nearly all actives have a fitted effect of over 60% in size
Target sequence (P51450 whole entry, looked up, the tested form may be a part): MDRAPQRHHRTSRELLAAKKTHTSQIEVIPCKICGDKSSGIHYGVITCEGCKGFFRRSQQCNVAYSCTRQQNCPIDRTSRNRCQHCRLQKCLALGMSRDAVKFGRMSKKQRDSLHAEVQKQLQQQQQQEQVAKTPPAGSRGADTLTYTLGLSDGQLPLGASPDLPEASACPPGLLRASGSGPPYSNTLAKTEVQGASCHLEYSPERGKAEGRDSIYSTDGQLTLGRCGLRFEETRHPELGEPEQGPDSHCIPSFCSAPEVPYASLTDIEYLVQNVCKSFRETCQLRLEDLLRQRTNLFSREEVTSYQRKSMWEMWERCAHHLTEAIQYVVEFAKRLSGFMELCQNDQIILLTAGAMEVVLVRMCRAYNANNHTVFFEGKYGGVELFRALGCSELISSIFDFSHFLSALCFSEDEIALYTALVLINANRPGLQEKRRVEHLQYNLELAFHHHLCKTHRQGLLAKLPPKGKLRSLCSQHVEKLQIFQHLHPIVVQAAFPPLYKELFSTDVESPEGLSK
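Drosophila S2 cells stably expressing Gal4-DBD/mouse RORγ fusion under metallothionein promoter plus UAS-luciferase; compound 1 h, then 700 uM CuSO4 induction for 20 h at ambient temperature; inhibition read as reduced luminescence.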
KB-3-1 tox = KB-3-1 parental cell cytotoxicity. KB-3-1 viability, CellTiter-Glo ATP luminescence, 72 h. Potency, µM (titrated, usually from 46.1 µM), usual class: cytotoxic. hit rate 1.4% among 400,000. AID 1347075; also: nearly all actives have a fitted effect of over 60% in size
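KB-3-1 parental drug-naive adenocarcinoma cells in DMEM/10% FBS, incubated 72 h at 37 C with pin-transferred compounds across a concentration series. Viability by CellTiter-Glo luminescence; concentration-response curves fitted after normalization.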
Large screens that a line does not name were inactive. The list is not random: actives were taken first. Their share in the collection is about 10%. Calls follow the shape of the dose curve; as a rule, active = well fitted curve in the direction sought with a large enough effect; inconclusive = small, poorly fitted or top-dose-only effect, or another doubt; inactive = no such curve, though single readings can be large; an effect the other way counts as inactive or inconclusive.

C=C(C)Cn1c(=O)c2c(nc3n2CCCN3CCc2ccccc2)n(C)c1=O	KB-V1 cytotox inconclusive
O=C(NCCN1CCN(c2ccccc2)CC1)c1ccccc1F	none
Cc1ccc(Nc2nc(N)nc(CSC(=S)N3CCN(c4ccccc4)CC3)n2)cc1	KB-V1 cytotox 16µM
COc1ccc(-c2cc(C(F)(F)F)n3nc(C(=O)Nc4cc(C)on4)cc3n2)cc1OC	KB-V1 cytotox inconclusive, MCF10A rerep inconclusive (no result: Gal4-VP16 FLuc)
CCn1c(=O)c(C(=O)Nc2ccc(C)cc2)c(O)c2ccccc21	Gal4-VP16 FLuc inconclusive, RORg inh inconclusive
Cc1ccc(-c2csc(NC(=O)c3ccc(C)o3)n2)cc1	MCF10A rerep inconclusive, SW480 rerep inconclusive
COc1ccc(CCCC(=O)NCc2ccccc2)cc1C	KB-V1 cytotox 6.5µM, MCF10A rerep 8.2µM, SW480 rerep inconclusive, KB-3-1 tox inconclusive
CCCCN(C(=O)c1ccccc1Cl)C(CC(C)C)c1nc2ccccc2[nH]1 (stereo not given)	none (no result: Gal4-VP16 FLuc, MCF10A rerep, SW480 rerep, RORg inh)
COC(=O)N1CCC[C@@]2(CCN(Cc3nccs3)C2)C1	none (no result: KB-V1 cytotox, MCF10A rerep, SW480 rerep, KB-3-1 tox)
CCCNC(=O)c1csc2c1CCCCC2	none
Cc1ccc2c(C)c(C(=O)N3CCCC(C(N)=O)C3)oc2c1C (stereo not given)	none (no result: Gal4-VP16 FLuc, RORg inh)
CC(=O)N1CCc2cc(S(=O)(=O)NC(Cc3ccccc3)C(=O)Nc3cccc(C)c3)ccc21 (stereo not given)	KB-V1 cytotox inconclusive (no result: Gal4-VP16 FLuc, MCF10A rerep, SW480 rerep, RORg inh)
CN(/N=C/c1ccc2c(c1)OCO2)c1ccccc1	Gal4-VP16 FLuc 18µM
COc1ccc(CNC(=O)C(=O)NCCC2CCCCN2S(=O)(=O)c2ccccc2)cc1 (stereo not given)	none (no result: Gal4-VP16 FLuc, RORg inh)
O=C(c1cc(-c2ccncc2)nc2ccccc12)N1CCN(c2ccccn2)CC1	KB-V1 cytotox inconclusive, MCF10A rerep 10µM, SW480 rerep 18µM, KB-3-1 tox 13µM
COc1ccc(-c2n[nH]c(=S)n2N)c(OC)c1	none
Cc1ccc(NS(=O)(=O)c2cc3c(cc2Cl)CCC(=O)N3)cc1Cl	none (no result: Gal4-VP16 FLuc, MCF10A rerep, SW480 rerep, RORg inh)
Cc1ccc(S(=O)(=O)/N=C(\N)Nc2nc(C)c3cc(C)ccc3n2)cc1	KB-V1 cytotox 15µM
CCOc1ccc(C(=O)NC(=S)Nc2ccccn2)cc1[N+](=O)[O-]	Gal4-VP16 FLuc inconclusive, RORg inh 0.71µM
COc1cccc([C@@H]2Oc3ccc(OC)cc3C[C@H]2OC(=O)Nc2ccc(OC(F)F)cc2)c1	RORg inh inconclusive (no result: KB-V1 cytotox, MCF10A rerep, SW480 rerep, KB-3-1 tox)
COCCN1C[C@@H](CO)O[C@@H](n2cnc3c(N4CCCC4)ncnc32)C1	none (no result: Gal4-VP16 FLuc, MCF10A rerep, SW480 rerep, RORg inh)
CCc1noc(C)c1C(=O)NCCN1C(=O)S/C(=C\c2ccccc2F)C1=O	none (no result: Gal4-VP16 FLuc, MCF10A rerep, SW480 rerep, RORg inh)
Cc1ccccc1S(=O)(=O)Oc1cccc2c(O)cccc12	Gal4-VP16 FLuc inconclusive, MCF10A rerep inconclusive, RORg inh 7.1µM
CCCCN(C)/C=N/c1c(C#N)cnn1-c1ccc(C)cc1	KB-V1 cytotox 5.8µM, MCF10A rerep inconclusive, KB-3-1 tox inconclusive
CC(=O)Oc1ccc(C(=O)Nc2cc(C)ccc2NC(=O)COc2ccccc2)cc1	KB-V1 cytotox 16.4µM
COc1cc(/C=N/NC(=O)CSc2ccccn2)ccc1O	none
COC(=O)c1c(NC(=O)c2cccc(S(=O)(=O)N3CCN(C)CC3)c2)sc(C)c1C	MCF10A rerep 21µM, SW480 rerep inconclusive (no result: Gal4-VP16 FLuc, RORg inh)
O=C(Nc1ccc(OC(F)F)cc1)Nc1cccc(C(F)(F)F)c1	Gal4-VP16 FLuc 25µM, KB-V1 cytotox 13µM, MCF10A rerep inconclusive, SW480 rerep inconclusive, RORg inh inconclusive, KB-3-1 tox 8.2µM
